Where “and” joins values, the source holds several entries; their conditions need not be identical. Equal values may be shown once. Inconclusive results are not listed. Some structures have more than one record in an assay (separate samples or runs), and their calls can disagree. Calls of active or inactive are those of the source. Unless noted, calls come from the whole dose curve; as a rule, active = well fitted curve in the direction sought with a large enough effect in the repeat runs; inconclusive = weak or mixed curves; inactive = no such curve, though single readings can be large; an effect the other way counts as inactive or inconclusive.

Test [1] can be described thus: A CellTox Green Cytotoxicity Assay to monitor cytotoxicity in HEK293 cells - 32 hour (AID 1224881). Note: nearly all actives have a fitted effect of over 40% in size. Note: potency is the fitted concentration of half-maximal effect. The gist of the method:
(§1)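 Homogeneous no-lysis format: HEK293 cell suspension mixed with CellTox Green reagent, seeded, incubated 5 h at 37 C/5% CO2, then dosed by pintool with compound in DMSO.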

Test [2] is described as follows: A CellTox Green Cytotoxicity Assay to monitor cytotoxicity in HepG2 cells - 0 hour (AID 1224882). Note: nearly all actives have a fitted effect of over 35% in size. The essentials:
(§2)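 Fluorescent DNA-binding dye, 600 HepG2 cells/well, 5 h preincubation then compound in DMSO; same plates read at 0–40 h, 37 C.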

Test [3] in a line: A CellTox Green Cytotoxicity Assay to monitor cytotoxicity in HepG2 cells - 32 hour (AID 1224883). Note: nearly all actives have a fitted effect of over 50% in size. Note: potency is the fitted concentration of half-maximal effect. The gist of the method:
as §2

Test [4] is described as follows: qHTS RealTime-Glo MT Cell Viability Assay in HepG2 cells - 16 hour (AID 1224885). Note: nearly all actives have a fitted effect of over 50% in size. Note: potency is the fitted concentration of half-maximal effect. The gist of the method:
(§3)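 Cells + NanoLuc/prosubstrate dispensed (600 cells/well) → 5 h at 37 C/5% CO2 → compounds in DMSO transferred → 40 h incubation at 37 C, luminescence read at 0, 8, 16, 24, 32, 40 h.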
On the technique in general: In qHTS, concentration-response curves come from the screen itself.

Test [5] can be described thus: qHTS RealTime-Glo MT Cell Viability Assay in HEK293 cells - 8 hour (AID 1224887). Note: top concentration of the series differs between compounds; nearly all actives have a fitted effect of over 50% in size. The essentials:
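Measured as luminescence from the same continuously cultured HEK293 wells at successive time points (0, 8, 16, 24, 32, 40 h) after compound addition. Reagent present from seeding; dosing at 5 h; incubation 37 C.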

The nature of test [6]: A CellTox Green Cytotoxicity Assay to monitor cytotoxicity in HEK293 cells - 16 hour (AID 1224888). Note: nearly all actives have a fitted effect of over 35% in size. Note: potency is the fitted concentration of half-maximal effect. The essentials: as §1
A short description of test [7]: qHTS RealTime-Glo MT Cell Viability Assay in HepG2 cells - 0 hour (AID 1224889). Note: nearly all actives have a fitted effect of over 50% in size. The gist of the method:
as §3

The nature of test [8]: A CellTox Green Cytotoxicity Assay to monitor cytotoxicity in HepG2 cells - 8 hour (AID 1224890). Note: nearly all actives have a fitted effect of over 45% in size. The gist of the method:
as §2

Test [9] can be described thus: qHTS assay to identify small molecule antagonists of the androgen receptor (AR) signaling pathway using the MDA cell line in the presence of 0.5 nM R1881 - cell viability counter screen (AID 1259242). Note: nearly all actives have a fitted effect of over 45% in size. Note: potency is the fitted concentration of half-maximal effect. The essentials: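 Human breast carcinoma MDA-kb2 cells, cultured without CO2, receive compounds alongside 0.5 nM (final) R1881 agonist. After 16 hr at 37C, viability is taken as live-cell protease signal.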

Test [10] concerns the target Androgen receptor (Homo sapiens) (UniProt P10275). The test is described as follows: qHTS assay to identify small molecule antagonists of the androgen receptor (AR) signaling pathway using the MDA cell line in the presence of 0.5 nM R1881 (AID 1259243). Note: nearly all actives have a fitted effect of over 50% in size. Note: potency is the fitted concentration of half-maximal effect. The essentials:
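Cells: MDA-kb2 (MMTV-luc). Stimulus: 0.5 nM R1881. Time: 16 hr, 37C, no CO2. Detection: ONE-Glo luminescence after 30 min at RT.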

Test [11] has as its target Estrogen receptor (Homo sapiens) (UniProt P03372). The experiment in a line: qHTS assay to identify small molecule antagonists of the estrogen receptor alpha (ER-alpha) signaling pathway using the BG1 cell line in the presence of 0.1 nM 17-beta-estradiol (AID 1259244). Note: nearly all actives have a fitted effect of over 50% in size. The essentials: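 Seeding of stripped-serum-adapted VM7Luc4E2 cells, 24 h attachment, compound transfer, then 0.1 nM final 17beta-estradiol; after 22 h incubation, ONE-Glo reagent and luminescence reading.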

Test [12] can be described thus: qHTS assay to identify small molecule phospholipidosis (PLD) inducers (AID 1259344; active = well fitted curve in the direction sought with a large enough effect; an effect the other way counts as inactive or inconclusive; note: potency is the fitted concentration of half-maximal effect). The essentials: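 Read-out is LipidTOX Red fluorescence (ex 595/em 615) imaged in HepG2 cells after 24 h compound exposure at 37 C, with Hoechst nuclear counterstain (ex 352/em 461) allowing per-cell normalisation.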
Test [13] is described as follows: qHTS assay to identify small molecule HDAC inhibitors (AID 1259364).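 Note: wild-type HCT-116 cells with endogenous class I/II HDAC activity; top concentration of the series differs between compounds; nearly all actives have a fitted effect of over 45% in size.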 The gist of the method: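 After a 2 hr compound incubation (37C, 5% CO2), HCT-116 cells seeded at 1,500/well the day before received HDAC-Glo reagent; signal read as luminescence after 30 min at room temperature.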
Test [14] is described as follows: qHTS assay to identify small molecule HDAC inhibitors - cell viability counter screen (AID 1259365). The gist of the method:
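Wild-type HCT-116 cells, 1,500/well, cultured overnight, then compound-treated 2 h at 37 C. Viability measured as ATP luminescence with CellTiter-Glo after 30 min at room temperature.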

The nature of test [15]: qHTS assay to identify small molecule agonists of the sonic hedgehog signaling (Shh) pathway - cell viability counter screen (AID 1259366). Note: nearly all actives have a fitted effect of over 50% in size. Note: potency is the fitted concentration of half-maximal effect. The gist of the method: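 NIH/3T3-derived Gli1-Luc reporter cells, 2,000 per well, received compound after 4 h and were treated about 23 h at 37C. Viability measured in the same wells by CellTiter-Fluor fluorescence after 1 h.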
Test [16] is described as follows: qHTS assay to identify small molecule agonists of the sonic hedgehog signaling (Shh) pathway (AID 1259368; calls by dose curve;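 note: NIH/3T3-derived 3T3Gli1-Luc cells carrying a stable Gli1-driven firefly luciferase reporter; series mostly up to about 92 µM; nearly all actives have a fitted effect of over 15% in size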). The gist of the method:
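Stable NIH/3T3 Gli1-Luc reporter clone; 24 hr cpd exposure after a 4 hr settling period; luminescence endpoint.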

The nature of test [17]: A CellTox Green Cytotoxicity Assay to monitor cytotoxicity in HEK293 cells - 8 hour (AID 1224884). Note: nearly all actives have a fitted effect of over 35% in size. The essentials:
as §1

The nature of test [18]: qHTS RealTime-Glo MT Cell Viability Assay in HEK293 cells - 24 hour (AID 1224886). The gist of the method: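 Tox21 10K qHTS, HEK293, 600 cells/well, RealTime-Glo reagent co-dispensed with cells; 5 h preincubation, compound by pintool, 37 C, luminescence at 0–40 h.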
Test [19] in a line: qHTS assay to identify small molecule antagonists of the estrogen receptor alpha (ER-alpha) signaling pathway using the BG1 cell line in the presence of 0.1 nM 17-beta-estradiol - cell viability counter screen (AID 1259241). Note: nearly all actives have a fitted effect of over 40% in size. The gist of the method: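 VM7Luc4E2 cells (endogenous full-length ER-alpha, 4xERE-luciferase), cultured 5 days in charcoal-stripped serum, exposed to compounds with 0.1 nM 17beta-estradiol (final) for 22 hr at 37C. Viability read in same wells as live-cell protease fluorescence after 30 min.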

Test [20] can be described thus: qHTS assay to identify small molecule antagonists of the sonic hedgehog signaling (Shh) pathway - cell viability counter screen (AID 1259367). Note: nearly all actives have a fitted effect of over 55% in size. Note: potency is the fitted concentration of half-maximal effect. The gist of the method:
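Fluorescence read-out (CellTiter-Fluor, 1 hr at 37C) taken after 23 hr compound treatment of 3T3 Gli1-Luc cells stimulated with conditioned medium. Cells were seeded at 2,000 per well and pre-incubated 4 hr.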

Estrogen receptor (Homo sapiens), sequence (P03372 whole entry, looked up): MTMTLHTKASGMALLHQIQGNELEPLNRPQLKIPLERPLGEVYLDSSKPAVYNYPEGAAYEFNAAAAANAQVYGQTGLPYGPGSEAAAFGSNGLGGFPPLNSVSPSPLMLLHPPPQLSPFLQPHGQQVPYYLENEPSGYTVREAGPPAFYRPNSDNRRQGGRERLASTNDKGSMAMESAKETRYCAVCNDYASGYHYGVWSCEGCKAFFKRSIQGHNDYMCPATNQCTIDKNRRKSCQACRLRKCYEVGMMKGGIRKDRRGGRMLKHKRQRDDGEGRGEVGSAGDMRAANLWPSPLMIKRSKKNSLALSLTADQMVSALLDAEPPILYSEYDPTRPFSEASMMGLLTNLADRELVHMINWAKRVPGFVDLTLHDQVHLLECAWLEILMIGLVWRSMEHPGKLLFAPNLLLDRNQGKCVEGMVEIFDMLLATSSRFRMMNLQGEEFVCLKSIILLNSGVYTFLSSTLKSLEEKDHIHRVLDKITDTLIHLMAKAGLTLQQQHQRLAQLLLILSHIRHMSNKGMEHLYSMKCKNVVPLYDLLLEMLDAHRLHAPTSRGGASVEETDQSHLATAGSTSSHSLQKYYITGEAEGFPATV
Androgen receptor (Homo sapiens), sequence (P10275 whole entry, looked up): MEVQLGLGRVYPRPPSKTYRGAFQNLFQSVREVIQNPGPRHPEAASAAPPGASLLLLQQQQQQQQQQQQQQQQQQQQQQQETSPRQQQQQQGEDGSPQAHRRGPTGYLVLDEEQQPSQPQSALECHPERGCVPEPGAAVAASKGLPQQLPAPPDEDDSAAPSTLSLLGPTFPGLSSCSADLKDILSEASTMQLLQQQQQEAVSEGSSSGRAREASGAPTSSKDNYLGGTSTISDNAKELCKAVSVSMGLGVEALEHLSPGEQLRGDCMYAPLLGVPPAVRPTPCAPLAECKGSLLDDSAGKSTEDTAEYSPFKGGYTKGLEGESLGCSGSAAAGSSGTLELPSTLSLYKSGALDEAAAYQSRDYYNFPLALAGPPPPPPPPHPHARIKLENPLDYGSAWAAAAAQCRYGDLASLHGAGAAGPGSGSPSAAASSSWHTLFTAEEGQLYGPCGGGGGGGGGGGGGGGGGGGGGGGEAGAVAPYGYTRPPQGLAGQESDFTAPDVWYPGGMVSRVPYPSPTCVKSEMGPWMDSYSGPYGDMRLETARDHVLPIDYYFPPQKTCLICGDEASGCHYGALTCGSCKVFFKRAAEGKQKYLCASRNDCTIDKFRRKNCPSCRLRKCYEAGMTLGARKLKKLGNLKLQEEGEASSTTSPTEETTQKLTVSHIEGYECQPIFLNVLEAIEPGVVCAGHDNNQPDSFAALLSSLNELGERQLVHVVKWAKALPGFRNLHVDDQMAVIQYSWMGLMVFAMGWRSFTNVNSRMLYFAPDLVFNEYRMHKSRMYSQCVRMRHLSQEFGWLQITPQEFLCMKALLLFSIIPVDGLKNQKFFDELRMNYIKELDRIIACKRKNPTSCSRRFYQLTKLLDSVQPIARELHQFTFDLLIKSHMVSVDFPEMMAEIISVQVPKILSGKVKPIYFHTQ

`O=Cc1ccccc1C=O`: the Potency entry in [1], in test [2], in test [4], in test [5], in test [6] and in test [7] was “inactive” each time. The Potency entry in test [8], in test [9], in test [11], in [12], in [13] and in [16] was “inactive” in each case. Also, the Potency in test [3] was 21.9 µM (active) and inactive; in [10], 54.5 µM (active) and inactive; in test [15], 61.1 µM (active) and inactive. In addition, in test [14], the compound was called inactive.
Regarding `COc1ccc(C(=O)c2ccccc2O)c(O)c1`, the Potency entry in [2], in [3], in test [17], in test [4], in [18] and in test [5] was “inactive” in each case. Further, the Potency entry in test [6], in test [7], in test [8], in [9], in test [12] and in [13] was “inactive” in each case. In addition, the Potency entry in test [15] and in [16] was “inactive” in each case. The outcome in test [14] was inactive.
With `CN1CCOCC1`, the Potency entry in test [1], in test [2], in test [3], in [4], in test [18] and in test [6] was “inactive” each time. Also, the Potency entry in test [7], in test [8], in [19], in test [9], in [13] and in test [15] was “inactive” throughout. For the same compound, the Potency entry in test [20] and in test [16] was “inactive” each time. Also, the outcome in [14] was inactive.
In the case of `CC(C)=CCO`, the Potency result in [1], in test [2], in test [3], in test [4], in [18] and in test [5] was “inactive” in each case. Also, the Potency entry in test [6], in [7], in test [8], in test [19], in [9] and in test [11] was “inactive” throughout. In addition, the Potency entry in [13], in [15] and in [16] was “inactive” each time. In addition, in [14], the call was inactive.
With `OC[C@H]1O[C@@H]2O[C@H]3[C@H](O)[C@@H](O)[C@@H](O[C@H]4[C@H](O)[C@@H](O)[C@@H](O[C@H]5[C@H](O)[C@@H](O)[C@@H](O[C@H]6[C@H](O)[C@@H](O)[C@@H](O[C@H]7[C@H](O)[C@@H](O)[C@@H](O[C@H]1[C@H](O)[C@H]2O)O[C@@H]7CO)O[C@@H]6CO)O[C@@H]5CO)O[C@@H]4CO)O[C@@H]3CO`, the Potency entry in [1], in [2], in test [3], in [4], in test [18] and in [6] was “inactive” each time. Also, the Potency entry in test [7], in [8], in test [19], in test [9], in test [11] and in [12] was “inactive” each time. In addition, the Potency entry in [13], in test [15] and in test [16] was “inactive” throughout. Besides, in test [14], the outcome was inactive. In [20], the Potency result was “inactive and 25.7 µM (active)”.
Turning to `CCCOCCO`, the Potency entry in test [1], in test [2], in [3], in [4], in test [18] and in test [5] was “inactive” throughout. Further, the Potency entry in test [6], in [7], in [8], in [9], in test [13] and in test [15] was “inactive” throughout. Moreover, the Potency result in [20] and in test [16] was “inactive” in each case. In addition, in [14], the call was inactive.
On to `CCCCCCCCCCC(CO)CCCCCCCC` (stereo unspecified), for which the Potency entry in test [1], in test [2], in test [3], in test [4], in [18] and in test [5] was “inactive” each time. Moreover, the Potency result in test [6], in test [7], in [8], in test [9], in test [12] and in test [13] was “inactive” in each case. Also, the Potency entry in [15], in [20] and in [16] was “inactive” each time. Also, the result in [14] was inactive.
As for `CN(C)CCCN1c2ccccc2Sc2ccc(Cl)cc21`, the Potency in test [1] is 43.6 µM (active); in test [3], 24.5 µM (active) and 23.9 µM (active); in [4], 49 µM (active) and 23.9 µM (active); in test [6] it was 54.9 µM (active) and 26.8 µM (active); in test [9], 61.1 µM (active); in test [12], 3.16 µM (active). The Potency in test [15] is 30.6 µM (active) and 23.7 µM (active). In addition, the Potency entry in [2], in test [8] and in [16] was “inactive” each time. For the same compound, the compound was classed as inactive in [14].

Source of the values: PubChem BioAssay (Tox21).
